Values joined by “and” are separate entries in the source; they are usually repeats but may differ in a detail not shown here. Equal entries are not always repeated. ± gives the standard deviation of the averaged measurements.
How the values were obtained:
Conditions in all cases: concentration: 10 µM; 24 h
HCC1569 [1] = assay: cell number relative to DMSO (% of DMSO); higher = more cells (less growth inhibition / toxicity)
In short: (§1)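 For HCC1569 and TDF cells, compounds at 10 µM were applied for 24 h at 37 °C in triplicate in 384-well plates. Cells were fixed in 3.7% formaldehyde, stained for H1.0 and with DAPI, and imaged at ×10 over six fields per well. The endpoint, H1.0 nuclear intensity or cell number, is shown as percent of the plate control using the median of replicates. Positional effects were smoothed for HCC1569 only.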

TDF [2] = assay: as above
In short: as §1

TDF [3] = assay: H1.0 immunofluorescence intensity relative to DMSO (% of DMSO); higher = stronger H1.0 induction, active = 120 or more
In short: as §1

HCC1569 [4] = assay: H1.0 immunofluorescence intensity relative to DMSO (% of DMSO); higher = stronger H1.0 induction, active = 140 or more
In short: as §1
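Wherever H1.0 immunofluorescence intensity relative to DMSO is given: TDF is a line of transformed human dermal fibroblasts of mesenchymal origin.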
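Wherever cell number relative to DMSO is given: TDF denotes transformed human dermal fibroblasts of mesenchymal origin.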

Compound | cell number (HCC1569 [1]) | cell number (TDF [2]) | H1.0 immunofluorescence intensity (TDF [3]) | H1.0 immunofluorescence intensity (HCC1569 [4])
CCN1CCCC1CNC(=O)c1c(OC)ccc(Br)c1OC (stereo not given) [Remoxipride] | 101 | 101 | 96.7 (inactive) | 108 (inactive)
CCOC(=O)c1cnc2c(cnn2CC)c1NN=C(C)C.Cl [Etazolate hydrochloride] | 107 | 101 | 86.8 (inactive) | 99.5 (inactive)
CCOc1nc(NC(=O)Cc2cc(OC)ccc2OC)cc(N)c1C#N [JNK Inhibitor VIII] | 97.9 | 104 | 92.7 (inactive) | 120 (inactive)
O=C1CC(=O)c2c(Cl)c(Cl)c(Cl)c(Cl)c21 [4,5,6,7-tetrachloro-1H-indene-1,3(2H)-dione] | 101 | 103 | 117 (inactive) | 99.1 (inactive)
Cn1c2ccccc2c2c3c(c4c5ccccc5n(CCC#N)c4c21)CNC3=O | 94.3 | 30.5 | 90.7 (inactive) | 99.5 (inactive)
CCCCCC(O)C=CC1C(O)CC(O)C1CCCCCCC(=O)O (stereo not given) [Prostaglandin F1a] | 106 | 101 | 91.9 (inactive) | 97.7 (inactive)
O=C(Nc1cccc(Nc2nccc(Nc3cccc(C(F)(F)F)c3)n2)c1)C1CC1 [Aurora Kinase Inhibitor III] | 63 ± 1.4 | 35.8 ± 3.4 | 129 (active) | 247 (active)
COc1cccc2oc(-c3ccccc3)cc(=O)c12 [5-Methoxyflavone] | 99.7 | 84.4 | 100 (inactive) | 98.8 (inactive)
Nc1nc(=O)n(C2CSC(CO)O2)cc1F (stereo not given) [Emtricitabine] | 105 | 99.4 | 96.1 (inactive) | 105 (inactive)
N=C1Sc2ccccc2C2=NCCCN12 | 100 | 99.9 | 91.9 (inactive) | 112 (inactive)
Nc1ncnc2c1ncn2C1CCCC1 [9-cyclopentyladenine] | 102 | 113 | 95.1 (inactive) | 84.6 (inactive)
O=C(c1ccc(OCCN2CCCCC2)cc1)c1c(-c2ccc(O)cc2)sc2cc(O)ccc12 [Raloxifene] | 95.5 | 105 | 102 (inactive) | 127 (inactive)
COc1ccc(CC[C@H]2CCC[C@@H](CCc3ccc(OC)cc3)N2C[C@@H](O)CO)cc1.Cl | 101 | 103 | 93.3 (inactive) | 92.7 (inactive)
CC=CCC=CCCC(=O)C1OC1C(N)=O (stereo not given) [Cerulenin] | 92.6 | 91.5 | 97.8 (inactive) | 111 (inactive)
O.O.O=c1c(O)c(-c2ccc(O)c(O)c2)oc2cc(O)cc(O)c12 | 90.7 | 89.7 | 101 (inactive) | 116 (inactive)
O=c1[nH]cc(F)c(=O)[nH]1 [5-Fluorouracil] | 81.345 ± 0.068 | 92.4 ± 4.8 | 97.7 (inactive) | 94.5 (inactive)
CCCn1c(=O)c2[nH]c(-c3ccc(S(=O)(=O)O)cc3)nc2n(CCC)c1=O [1,3-Dipropyl-8-p-sulfophenylxanthine] | 104 | 106 | 90.4 (inactive) | 92.6 (inactive)
Cc1nccn1CC1CCc2c(c3ccccc3n2C)C1=O (stereo not given) [Ondansetron] | 103 | 104 | 95.4 (inactive) | 118 (inactive)
Cc1cc(C)c(NC(=O)CC(CC(=O)[O-])c2cccc3ccccc23)c(C(=O)N2CCC3(CCCC3)CC2)c1.[Na+] (stereo not given) | 105 | 102 | 101 (inactive) | 99.8 (inactive)
CCC1Cc2cc(O)ccc2C2=C1c1ccc(O)cc1CC2CC [(R,R)-cis-Diethyl tetrahydro-2,8-chrysenediol] | 87.5 | 110 | 87.9 (inactive) | 107 (inactive)
O=C(c1cc(O)c(O)c([N+](=O)[O-])c1)c1ccccc1F | 106 | 106 | 95.7 (inactive) | 99.2 (inactive)
CCCCCC(O)C=CC1C=CC(=O)C1CCCCCCC(=O)O (stereo not given) [Prostaglandin A1] | 97 ± 5.2 | 98 ± 2.2 | 93.3 (inactive) | 93.8 (inactive)
N=c1ccn2c(n1)OC1C(O)C(CO)OC12 (stereo not given) [Cyclocytidine] | 76.4 | 51.7 | 103 (inactive) | 101 (inactive)
O=C(O)c1cn(C2CC2)c2cc(N3CCNCC3)c(F)cc2c1=O [Ciprofloxacin] | 105 | 107 | 91.7 (inactive) | 102 (inactive)
CNC(CC(C)C)C(=O)NC1C(=O)NC(CC(N)=O)C(=O)NC2C(=O)NC3C(=O)NC(C(=O)NC(C(=O)O)c4cc(O)cc(O)c4-c4cc3ccc4O)C(O)c3ccc(c(Cl)c3)Oc3cc2cc(c3OC2OC(CO)C(O)C(O)C2OC2CC(C)(N)C(O)C(C)O2)Oc2ccc(cc2Cl)C1O.Cl (stereo not given) [Vancomycin hydrochloride from Streptomyces orientalis] | 99.6 | 108 | 90.4 (inactive) | 101 (inactive)

Compound | cell number (HCC1569 [1]) | cell number (TDF [2]) | H1.0 immunofluorescence intensity (TDF [3]) | H1.0 immunofluorescence intensity (HCC1569 [4])
CCC=CCC=CCC=CCC=CCC=CCC=CCCC(=O)OC(COCCCCCCCCCCCCCCCC)COP(=O)([O-])OCC[N+](C)(C)C (stereo not given) | 105 | 100 | 95.7 (inactive) | 101 (inactive)
C#CCNCc1cc2cc(OCc3ccccc3)ccc2[nH]1 [N-((5-(benzyloxy)-1H-indol-2-yl)methyl)prop-2-yn-1-amine] | 82.8 | 91 | 96 (inactive) | 136 (inactive)
C=CC(=O)Nc1cc2c(Nc3ccc(F)c(Cl)c3)ncnc2cc1OCCCN1CCOCC1.Cl.Cl [Canertinib] | 75.8 | 87.4 | 108 (inactive) | 125 (inactive)
CN(C)CCC=C1c2ccccc2COc2ccccc21.Cl [Doxepin hydrochloride] | 100 | 95.2 | 93.1 (inactive) | 97.5 (inactive)
O=C1OC(CN2CCOCC2)CN1/N=C/c1ccc([N+](=O)[O-])o1 (stereo not given) | 102 | 96.5 | 96.7 (inactive) | 104 (inactive)
CN(C)c1ccc(C=C2C(=O)Nc3ccccc32)cc1 | 95.9 and 109 and 98.8 | 86.6 and 102 and 98.2 | 97 (inactive) and 108 (inactive) and 101 (inactive) | 114 (inactive) and 102 (inactive) and 125 (inactive)
CN1CCC(=C2c3ccccc3C=Cc3ccccc32)CC1 [Cyproheptadine] | 100 | 83.7 | 98.2 (inactive) | 108 (inactive)
CCCn1cnc2c1c(=O)n(CCCCC(C)=O)c(=O)n2C [Propentofylline] | 104 | 113 | 90.3 (inactive) | 100 (inactive)
O=C1c2cccc(O)c2C(=O)c2c(O)cc(CO)cc21 [Aloe-emodine] | 95.7 | 89.9 | 97.3 (inactive) | 99.5 (inactive)
NC(=O)c1ccc(N(C(N)=O)c2c(F)cccc2F)nc1-c1ccc(F)cc1F | 105 | 104 | 94.8 (inactive) | 90.2 (inactive)
CCC=CCC=CCC=CCCCCCCCCCCCC(=O)O [Docosatrienoic acid] | 101 ± 2.4 | 97.7 ± 10 | 100 (inactive) | 102 (inactive)
N#CC(=Cc1ccc(O)c(O)c1)C(=O)c1ccc(O)c(O)c1 [Tyrphostin AG 538] | 80.4 | 97.3 | 99.2 (inactive) | 190 (active)
CCN1C(=O)C=CC1=O [N-Ethylmaleimide] | 102 ± 5.4 | 97.2 ± 4.9 | 96.6 (inactive) | 91.7 (inactive)
CN(C)[C@@H](CCOc1cccc2ccccc12)c1ccccc1.Cl | 90.3 | 92.4 | 104 (inactive) | 142 (active)
CC[C@H](C(=O)Nc1ccccc1N1CCCC1)c1ccccc1 [(2S)-2-Phenyl-N-[2-(1-pyrrolidinyl)phenyl]butanamide] | 101 | 103 | 96.1 (inactive) | 105 (inactive)
COc1ccccc1O [Guaiacol] | 103 | 107 | 92.7 (inactive) | 107 (inactive)
O=C(CCCN1CCC(O)(c2ccc(Cl)cc2)CC1)c1ccc(F)cc1 [Haloperidol] | 91 ± 7.7 | 92.6 ± 3.7 | 101 (inactive) | 117 (inactive)
CCCCCCCCCCCCCCCC(=O)OCC(O)C1OC(=O)C(O)=C1O (stereo not given) [Ascorbyl palmitate] | 98.6 | 105 | 96.1 (inactive) | 102 (inactive)
O=C(CCN1CCN(C(=O)OCc2cc(Cl)cc(Cl)c2)CC1)c1ccc2[nH]c(=O)oc2c1 | 70.5 | 104 | 87.1 (inactive) | 168 (active)
Cc1nc2c([nH]1)c(=O)n(C)c(=O)n2Cc1ccco1 [Furafylline] | 103 ± 5.7 | 107 ± 11 | 94.5 (inactive) | 103 (inactive)
O=C1Cc2c([nH]c3ccc([N+](=O)[O-])cc23)-c2ccccc2N1 [Alsterpaullone] | 82.4 ± 33 | 72.6 ± 41 | 92.9 (inactive) | 99.1 (inactive)
COc1ccc2c(c1OC)N=C(NC(=O)c1cccnc1)N1CCN=C21 | 99.8 | 93.2 | 94.1 (inactive) | 101 (inactive)
NC(CS(=O)O)C(=O)O [L-Cysteinesulfinic Acid] | 102 | 113 | 96.7 (inactive) | 92.3 (inactive)
Cc1cn[nH]c1.Cl [4-Methylpyrazole hydrochloride] | 108 | 102 | 98.5 (inactive) | 95.4 (inactive)
NC(CCC(=O)NC(CSN=O)C(=O)NCC(=O)O)C(=O)O (stereo not given) [S-Nitrosoglutathione] | 104 | 102 | 88.7 (inactive) | 90.2 (inactive)
